Active and inactive are the calls of the source.
Tests used:
[1] = test system: Plasmodium falciparum Sir2 (PF13_0152, Sir2A); assay: Plasmodium falciparum Sir2A binding compounds – biochemical, small-molecule microarray, 635 nm fluorescence, primary screen (AID 1098); settings: fluorescence 635 nm, higher = more signal;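 further: score merges spot fluorescence intensity with its signal-to-noise ratio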
[2] = probe aDKK1 binding to arrayed compounds – biochemical, biotinylated probe, 635/667 nm fluorescence, primary screen (AID 1099); settings: small-molecule microarray, higher = more signal;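 further: score merges 667nm spot fluorescence with signal to noise across triplicate slides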
[3] = probe aCHRDL2 binding to arrayed compounds – biochemical, biotinylated probe, 635/667 nm fluorescence, primary screen (AID 1100); settings: small-molecule microarray, higher = more signal
[4] = change in splice reporter luminescence, either direction, cell-based, HEK293, spliceosome inhibition project, primary screen (AID 1101); settings: HEK293 splicing luciferase reporter, 24 h, higher = more signal, called active from +8 up or from −8 down;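 further: HEK293 cells carrying a splicing-competent luciferase reporter gene; test concentration not given here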
[5] = biological target: Fibroblast growth factor 10 (Homo sapiens) (UniProt O15520); assay: compounds binding fibroblast growth factor 10 – biochemical, small-molecule microarray, 635 nm fluorescence, primary screen (AID 1102); settings: FGF10 binding, fluorescence 635 nm, higher = more signal
[6] = test system: glycogen synthase kinase-3 (GSK3A per assay name; protocol says GSK3B); assay: compounds binding glycogen synthase kinase-3 – biochemical, small-molecule microarray, 635 nm fluorescence, GSK3A, primary screen (AID 1103); settings: fluorescence 635 nm, higher = more signal; further: the record names both GSK3A and GSK3B
[7] = biological target: Epidermal growth factor receptor (Homo sapiens) (UniProt P00533); assay: compounds binding epidermal growth factor receptor – biochemical, small-molecule microarray, 635 nm fluorescence, primary screen (AID 1104); settings: EGFR binding, higher = more signal;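 further: score merges 667 nm emission intensity with spot signal to noise over triplicate slides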
[8] = biological target: Follistatin-related protein 3 (Homo sapiens) (UniProt O95633); assay: compounds binding follistatin-related protein 3 – biochemical, small-molecule microarray, 635 nm fluorescence, primary screen (AID 1105); settings: FSTL3 binding, higher = more signal;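 further: score merges emission near 667 nm and signal to noise per printed spot across three slides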
[9] = biological target: Dickkopf-related protein 1 (Homo sapiens) (UniProt O94907); assay: small molecules binding DKK1 protein – biochemical, small-molecule microarray, 635 nm fluorescence scan, primary screen (AID 1106); settings: higher = more signal;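 further: score merges emission near 667 nm with signal to noise over three replicate slides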
[10] = test system: Inhibin beta A chain (activin A); assay: small molecules binding activin A – biochemical, small-molecule microarray, 635 nm fluorescence scan, primary screen (AID 1107); settings: INHBA, higher = more signal;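 further: mouse activin A protein probed at 4.33 µg/mL on printed slides; score merges bound-protein fluorescence near 667 nm with spot signal-to-noise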
[11] = test system: Human papillomavirus type 1a protein E7 (residues 44-93); assay: small molecules binding HPV E7 44-93 – biochemical, small-molecule microarray, residues 44-93, 635 nm fluorescence, primary screen (AID 1108); settings: fluorescence 635 nm, higher = more signal;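 further: E7 fragment applied at 1 µg/mL in TBST for 1 h at 4 C; score combines spot fluorescence with its signal to noise ratio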
[12] = hepatitis C replication reporter changes, two-sided – Huh7 cells, luciferase reporter, HCV replication inhibitor project, primary screen (AID 1109); settings: Huh7 HCV replicon luciferase reporter, 48 h; higher = more signal;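 further: huh7 hepatoma cells harbouring a luciferase neomycin HCV replicon reporter; luciferase luminescence as measure of HCV replicon replication; test concentration not given here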
[13] = biological target: Left-right determination factor 2 (Homo sapiens) (UniProt O00292); assay: small molecules binding LEFTY2 protein – biochemical, small-molecule microarray, 635 nm fluorescence scan, primary screen (AID 1110); settings: higher = more signal
[14] = biological target: Calmodulin-1 (Homo sapiens) (UniProt P0DP23); assay: small molecules binding calmodulin-1 with EGTA – biochemical, small-molecule microarray, Cy5-labelled CALM1, profiling panel (AID 1111); settings: Cy5-CALM1 binding fluorescence, higher = more signal;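 further: labelled calmodulin applied in Tris saline Tween buffer holding calcium plus EGTA and DTT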
[15] = biological target: Calmodulin-1 (Homo sapiens) (UniProt P0DP23); assay: small molecules binding Ca-loaded calmodulin-1 – biochemical, small-molecule microarray, Cy5-labelled CALM1, plus calcium, artefact control for SMM control-protein annotation, profiling panel (AID 1112); settings: Cy5-CALM1 binding fluorescence, higher = more signal;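 further: score merges spot fluorescence with signal to noise from triplicate slides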
[16] = probe aWnt5a binding to arrayed compounds – biochemical, biotinylated probe, 635/667 nm fluorescence, primary screen (AID 1113); settings: small-molecule microarray, higher = more signal;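 further: score merges 667 nm fluorescence intensity with signal-to-noise per printed feature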
[17] = probe aShh binding to arrayed compounds – biochemical, biotinylated probe, 635/667 nm fluorescence, primary screen (AID 1114); settings: small-molecule microarray, higher = more signal;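 further: probe is biotin-labelled aShh protein from a stem cell growth factor screen; measures binding of labelled protein to compounds printed on the slide; score merges feature fluorescence at 667 nm with signal-to-noise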
[18] = probe aNog binding to arrayed compounds – biochemical, biotinylated probe, 635/667 nm fluorescence, primary screen (AID 1115); settings: small-molecule microarray, higher = more signal;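 further: probe is biotinylated aNog protein used at 0.15 µg/mL for 1 h at 4 C; z-score combines 667 nm fluorescence of each spot with its signal to noise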
[19] = biological target: Torsin-1A-interacting protein 1 (Homo sapiens) (UniProt Q5JTV8); assay: compound microarray binding of lysate hLAP1 – cell lysate, small-molecule microarray, COS7 lysate, 635/667 nm fluorescence, primary screen (AID 1116); settings: 635 nm fluorescence, higher = more signal
[20] = biological target: Alpha-bungarotoxin (Bungarus multicinctus) (UniProt P60615); assay: compounds binding labelled alpha-BTX control protein – biochemical, small-molecule microarray, Alexa647 label, 635/667 nm fluorescence, artefact control for SMM control protein annotation, profiling panel (AID 1117); settings: alpha-BTX-A647 binding fluorescence, higher = more signal
Chain of Alpha-bungarotoxin (Bungarus multicinctus) (P60615 whole entry, looked up): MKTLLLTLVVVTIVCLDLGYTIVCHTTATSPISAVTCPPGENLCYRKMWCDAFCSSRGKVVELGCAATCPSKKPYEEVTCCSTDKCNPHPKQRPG

Chain of Torsin-1A-interacting protein 1 (Homo sapiens) (Q5JTV8 whole entry, looked up): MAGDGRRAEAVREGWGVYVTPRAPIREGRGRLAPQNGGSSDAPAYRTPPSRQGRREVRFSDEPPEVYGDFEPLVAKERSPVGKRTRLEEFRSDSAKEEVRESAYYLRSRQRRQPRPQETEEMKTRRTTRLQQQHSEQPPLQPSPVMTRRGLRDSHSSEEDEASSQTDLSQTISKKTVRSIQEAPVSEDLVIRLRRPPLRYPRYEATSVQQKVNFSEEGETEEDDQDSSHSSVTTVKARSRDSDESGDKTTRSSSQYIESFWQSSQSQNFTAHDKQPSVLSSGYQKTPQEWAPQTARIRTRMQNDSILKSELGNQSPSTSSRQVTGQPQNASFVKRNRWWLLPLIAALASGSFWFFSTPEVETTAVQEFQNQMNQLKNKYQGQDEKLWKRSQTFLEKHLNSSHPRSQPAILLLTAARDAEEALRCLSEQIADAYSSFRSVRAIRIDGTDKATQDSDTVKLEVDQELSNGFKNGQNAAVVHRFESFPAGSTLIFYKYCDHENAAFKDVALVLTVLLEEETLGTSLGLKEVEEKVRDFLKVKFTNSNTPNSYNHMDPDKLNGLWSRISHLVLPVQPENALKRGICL
Chain of Epidermal growth factor receptor (Homo sapiens) (P00533 whole entry, looked up): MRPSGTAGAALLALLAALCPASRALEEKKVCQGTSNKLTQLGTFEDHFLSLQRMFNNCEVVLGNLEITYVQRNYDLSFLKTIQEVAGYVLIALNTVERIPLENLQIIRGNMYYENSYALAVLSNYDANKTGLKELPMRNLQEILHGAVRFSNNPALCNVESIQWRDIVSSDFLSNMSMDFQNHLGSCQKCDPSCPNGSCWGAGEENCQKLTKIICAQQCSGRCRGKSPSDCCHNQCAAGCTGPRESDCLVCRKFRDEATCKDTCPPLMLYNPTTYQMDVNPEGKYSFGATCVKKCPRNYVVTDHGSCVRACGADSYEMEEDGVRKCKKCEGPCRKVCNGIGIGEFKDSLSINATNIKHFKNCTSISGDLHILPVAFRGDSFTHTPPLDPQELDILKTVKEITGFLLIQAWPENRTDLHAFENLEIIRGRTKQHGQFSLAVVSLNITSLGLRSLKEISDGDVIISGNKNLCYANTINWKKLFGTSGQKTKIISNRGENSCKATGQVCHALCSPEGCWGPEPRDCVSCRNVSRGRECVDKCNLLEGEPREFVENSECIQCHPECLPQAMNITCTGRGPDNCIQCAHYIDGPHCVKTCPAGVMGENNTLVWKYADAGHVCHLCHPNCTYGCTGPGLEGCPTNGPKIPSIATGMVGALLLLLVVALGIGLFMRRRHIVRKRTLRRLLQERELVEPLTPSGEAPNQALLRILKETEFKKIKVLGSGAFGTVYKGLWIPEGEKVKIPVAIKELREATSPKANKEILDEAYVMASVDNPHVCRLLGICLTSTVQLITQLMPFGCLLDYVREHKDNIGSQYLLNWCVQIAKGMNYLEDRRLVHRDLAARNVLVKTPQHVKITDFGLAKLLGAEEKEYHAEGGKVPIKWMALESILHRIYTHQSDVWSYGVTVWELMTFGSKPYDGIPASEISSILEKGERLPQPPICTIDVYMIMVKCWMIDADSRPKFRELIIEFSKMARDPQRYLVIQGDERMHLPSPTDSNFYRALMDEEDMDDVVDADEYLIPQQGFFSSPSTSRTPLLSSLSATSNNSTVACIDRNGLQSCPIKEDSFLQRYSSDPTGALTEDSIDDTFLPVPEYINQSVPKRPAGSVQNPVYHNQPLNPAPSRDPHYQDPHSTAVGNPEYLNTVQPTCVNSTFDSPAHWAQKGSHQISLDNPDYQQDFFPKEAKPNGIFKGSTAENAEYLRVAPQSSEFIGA
Chain of Fibroblast growth factor 10 (Homo sapiens) (O15520 whole entry, looked up): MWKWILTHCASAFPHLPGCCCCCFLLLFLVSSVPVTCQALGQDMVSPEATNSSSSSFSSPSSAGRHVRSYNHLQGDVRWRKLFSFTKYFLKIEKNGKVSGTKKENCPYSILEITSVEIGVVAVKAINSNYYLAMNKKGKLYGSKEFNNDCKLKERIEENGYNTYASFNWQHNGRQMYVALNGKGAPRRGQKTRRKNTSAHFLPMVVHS
Chain of Follistatin-related protein 3 (Homo sapiens) (O95633 whole entry, looked up): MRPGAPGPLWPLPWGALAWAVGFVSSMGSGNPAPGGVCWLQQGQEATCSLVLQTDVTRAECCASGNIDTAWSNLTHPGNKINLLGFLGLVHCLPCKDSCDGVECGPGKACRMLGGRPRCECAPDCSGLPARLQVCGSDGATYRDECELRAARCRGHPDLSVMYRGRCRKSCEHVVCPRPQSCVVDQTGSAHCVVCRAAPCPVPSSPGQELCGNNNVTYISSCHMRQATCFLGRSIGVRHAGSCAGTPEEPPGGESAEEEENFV
Chain of Left-right determination factor 2 (Homo sapiens) (O00292 whole entry, looked up): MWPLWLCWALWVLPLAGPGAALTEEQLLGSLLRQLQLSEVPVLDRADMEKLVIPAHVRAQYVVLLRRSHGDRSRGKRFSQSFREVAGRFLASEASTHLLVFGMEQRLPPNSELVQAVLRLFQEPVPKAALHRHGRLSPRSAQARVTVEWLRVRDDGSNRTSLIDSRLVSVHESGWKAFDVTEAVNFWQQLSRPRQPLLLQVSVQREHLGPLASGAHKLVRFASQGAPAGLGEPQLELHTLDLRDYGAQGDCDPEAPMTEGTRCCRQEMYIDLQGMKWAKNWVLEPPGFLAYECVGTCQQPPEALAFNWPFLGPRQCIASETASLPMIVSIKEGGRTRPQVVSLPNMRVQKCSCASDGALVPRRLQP
Chain of Dickkopf-related protein 1 (Homo sapiens) (O94907 whole entry, looked up): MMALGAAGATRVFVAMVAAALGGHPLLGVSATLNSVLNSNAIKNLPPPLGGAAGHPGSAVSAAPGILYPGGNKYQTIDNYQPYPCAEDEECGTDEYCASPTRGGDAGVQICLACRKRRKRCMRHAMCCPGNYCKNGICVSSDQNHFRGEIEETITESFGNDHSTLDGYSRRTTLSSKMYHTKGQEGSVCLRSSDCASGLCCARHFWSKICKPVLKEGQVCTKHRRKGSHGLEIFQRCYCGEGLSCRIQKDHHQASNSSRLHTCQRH

| SMILES | composite z-score [1] | composite z-score [2] | composite z-score [3] | z-score [4] | composite z-score [5] | composite z-score [6] | composite z-score [7] | composite z-score [8] | composite z-score [9] | composite z-score [10] | composite z-score [11] | z-score [12] | composite z-score [13] | composite z-score [14] | composite z-score [15] | composite z-score [16] | composite z-score [17] | composite z-score [18] | composite z-score [19] | composite z-score [20] |
| --- | --- | --- | --- | --- | --- | --- | --- | --- | --- | --- | --- | --- | --- | --- | --- | --- | --- | --- | --- | --- |
| COC(=O)c1ccc(OC)c(/C=C\CC(CCc2ccccc2)OC(C)=O)c1 (stereo not given) | -0.388 | -0.493 | -0.101 | -0.101 (inactive) | -0.614 | -0.0629 | -0.309 | 0.21 | 0.239 | 1.53 | -0.498 | -1.1 | -0.274 | -0.42 | -0.134 | -0.152 | -0.214 | -0.192 | -0.343 | 0.516 |
| [N-]=[N+]=NCc1ccccc1C[C@]1(C(=O)NCCN2CCOCC2)COC(c2ccc(OCCCO)cc2)=N1 | 1.49 | 0.297 | 0.853 | -0.995 (inactive) | 0.396 | 0.966 | -0.553 | 0.101 | -0.36 | 0.978 | 1.44 | -1.79 | -0.389 | 0.74 | -0.096 | 0.0479 | -0.0119 | -0.509 | 0.555 | -0.0034 |
| [N-]=[N+]=NCc1ccccc1C[C@]1(C(=O)NCCN2CCOCC2)N=C(c2ccc(OCCCO)cc2)O[C@H]1c1ccccc1 | 1.69 | 0.103 | 0.826 | -0.326 (inactive) | 1.04 | 1.28 | -0.329 | 0.0637 | -0.781 | 0.527 | 1.45 | -2.64 | -0.481 | 0.835 | -0.401 | 0.0215 | 0.131 | -0.465 | 1.46 | 1.16 |
| CC(C)C[C@H]1NC(=O)[C@H](C)NC(=O)[C@@]23C(=O)N[C@@H](Cc4ccccc4)C2[C@H](C)[C@@]2(C)O[C@H]2C3/C=C/C/C=C\CNC1=O (stereo not given in full) | 0.0682 | -0.597 | -0.376 | 0.271 (inactive) | -0.148 | -0.294 | -0.0275 | 0.461 | 0.29 | 1.55 | 0.84 | -0.201 | -0.206 | -0.893 | -0.806 | -0.166 | -0.123 | 0.202 | 0.462 | -0.086 |
| CCOC(=O)C[C@H]1[C@H](OC(=O)c2cc3ccccc3oc2=O)[C@@H](NC(=O)c2ccc3ccccc3n2)c2cc(OCCCO)ccc2N1C(=O)c1ccc2ccccc2n1 | 0.522 | 0.273 | -0.033 | 0.613 (inactive) | 1.13 | 0.743 | 0.503 | 1.3 | 1.01 | 0.626 | 0.412 | -2.04 | 1.09 | -0.145 | -0.36 | 0.172 | 0.01 | -0.158 | 0.816 | 0.214 |
| COCC(=C=CC[C@@H](O)c1ccccc1OCCO)C[C@@H](O)c1ccccn1 | 0.378 | -0.0661 | -0.0356 | 0.141 (inactive) | 0.457 | 0.207 | -0.0982 | 0.322 | 0.0514 | 0.639 | 0.968 | -0.979 | 0.289 | -0.153 | -0.514 | -0.124 | -0.0119 | 0.099 | -0.246 | 0.34 |
| COc1ccc(CCNC(=O)[C@@H]2c3ccccc3C(=O)N(Cc3ccccc3)[C@H]2c2ccc(CO)cc2)cc1 | 1.23 | -0.0548 | 0.693 | -0.575 (inactive) | 0.847 | 0.432 | -0.25 | 0.84 | -0.0051 | 0.309 | 1.43 | -1.17 | 0.117 | -0.0056 | -0.904 | -0.0512 | -0.0813 | -0.293 | 1.15 | 0.36 |
| COC(=O)c1c(CC[C@@H](CO)NC(=O)N[C@@H](C)Cn2cc(C3(O)CCCC3)nn2)oc(C(C)=O)c1C(=O)OC | 0.513 | -0.196 | -0.206 | -1.45 (inactive) | 0.308 | -0.161 | 0.0477 | 0.104 | -0.217 | -0.338 | 0.467 | 0.884 | 0.0541 | -0.186 | -0.467 | -0.0758 | -0.0709 | -0.368 | 0.711 | 0.282 |
| COCCOC(=O)N1C(=O)[C@@]2(c3ccccc31)[C@H](c1ccc(OCCO)cc1)N1[C@H](c3ccccc3)[C@H](c3ccccc3)OC(=O)[C@H]1[C@@H]2C(=O)NC[C@H](O)c1ccccc1 | 1.32 | 0.161 | 0.568 | -0.353 (inactive) | 1.2 | 0.777 | 0.146 | 1.38 | 0.362 | 0.526 | 1.44 | -1.95 | 0.0792 | 0.718 | 0.716 | -0.0758 | -0.141 | 0.554 | 0.839 | 1.92 |
| CCCCC(=C=CC[C@H](O)c1cccc(OCCO)c1)C[C@H](O)COCc1ccccc1 | 0.766 | -0.31 | -0.053 | -0.992 (inactive) | 0.688 | -0.207 | -0.572 | -0.117 | -0.627 | 0.58 | 0.49 | -1.88 | -0.466 | -0.59 | -0.897 | -0.148 | -0.154 | -0.397 | -0.432 | -0.283 |
| O=C1NC(=O)C2C1C=CC(C(O)c1ccc(-c3ccccc3)s1)N2Nc1ccccn1 (stereo not given) | 0.115 | 1.09 | 1.25 | 1.56 (inactive) | 0.475 | -0.316 | 0.559 | 0.561 | 0.664 | 1.18 | -1.13 | -0.684 | 0.18 | 0.0183 | 0.0403 | 0.0746 | -0.0961 | -0.0545 | 2.8 | 0.435 |

Source: PubChem BioAssay
